How the values were obtained:
Experiment in all cases: DAPPL (digital affinity profiling via proximity ligation, sequencing); 10 mM Tris-HCl pH 7.5, 50 mM NaCl, 1 mM DTT, 4% glycerol, room temperature, 30 min; GST-TFs on glutathione beads, 16-mer random dsDNA library, 0.1% formaldehyde crosslink after washing; high values mean tight binding
FLI1 = target: T1, FLI1 (Homo sapiens, UniProt Q01543 1-452); conditions: protein: recombinant; tags: N-terminal GST; dsDNA, one strand shown
T1 sequence: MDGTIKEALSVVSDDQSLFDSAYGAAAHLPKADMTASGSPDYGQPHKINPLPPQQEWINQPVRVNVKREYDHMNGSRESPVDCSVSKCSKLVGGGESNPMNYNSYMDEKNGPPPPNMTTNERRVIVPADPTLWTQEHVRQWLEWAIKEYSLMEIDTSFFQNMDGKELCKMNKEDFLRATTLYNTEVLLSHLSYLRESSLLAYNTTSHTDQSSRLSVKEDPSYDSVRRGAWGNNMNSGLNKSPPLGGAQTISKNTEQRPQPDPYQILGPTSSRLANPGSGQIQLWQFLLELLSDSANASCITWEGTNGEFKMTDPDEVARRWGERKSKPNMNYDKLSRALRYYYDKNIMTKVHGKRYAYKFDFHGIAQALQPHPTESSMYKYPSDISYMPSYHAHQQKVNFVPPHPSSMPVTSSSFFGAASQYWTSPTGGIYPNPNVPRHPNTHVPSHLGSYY
Method in brief: (§1)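 Binding signal is defined as a hexamer's read frequency for one factor over its frequency for the tag-only sample. To obtain reads, GST-fused human transcription factors were expressed in yeast, captured on glutathione beads, barcoded with DNA and pooled with that sample. Pools met 200 nmole of a 16-mer random double-stranded DNA library in Tris/NaCl/DTT/glycerol buffer for 30 min at room temperature before washing, 0.1% formaldehyde crosslinking, proximity ligation (BsaI/T4 ligase, 1 h, 37 °C), PCR and Illumina NextSeq500 sequencing.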

ELK1 = target: T2, ELK1 (Homo sapiens, UniProt P19419 1-428); conditions: protein: recombinant; tags: N-terminal GST; dsDNA, one strand shown
T2 sequence: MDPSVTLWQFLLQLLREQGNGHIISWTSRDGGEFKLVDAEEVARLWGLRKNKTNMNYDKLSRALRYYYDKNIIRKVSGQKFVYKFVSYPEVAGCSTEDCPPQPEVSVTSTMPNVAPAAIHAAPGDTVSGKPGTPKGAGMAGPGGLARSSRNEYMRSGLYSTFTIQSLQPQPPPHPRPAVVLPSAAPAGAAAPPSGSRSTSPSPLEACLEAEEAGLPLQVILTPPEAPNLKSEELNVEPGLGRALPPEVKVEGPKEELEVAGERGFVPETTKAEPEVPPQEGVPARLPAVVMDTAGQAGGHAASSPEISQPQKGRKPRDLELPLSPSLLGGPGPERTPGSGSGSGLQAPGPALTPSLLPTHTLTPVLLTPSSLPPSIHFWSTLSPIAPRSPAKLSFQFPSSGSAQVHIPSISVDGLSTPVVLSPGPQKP
Method in brief: as §1

GABPA = target: T3, GABPA (Homo sapiens, UniProt Q06546 1-454); conditions: protein: recombinant; tags: N-terminal GST; dsDNA, one strand shown
T3 sequence: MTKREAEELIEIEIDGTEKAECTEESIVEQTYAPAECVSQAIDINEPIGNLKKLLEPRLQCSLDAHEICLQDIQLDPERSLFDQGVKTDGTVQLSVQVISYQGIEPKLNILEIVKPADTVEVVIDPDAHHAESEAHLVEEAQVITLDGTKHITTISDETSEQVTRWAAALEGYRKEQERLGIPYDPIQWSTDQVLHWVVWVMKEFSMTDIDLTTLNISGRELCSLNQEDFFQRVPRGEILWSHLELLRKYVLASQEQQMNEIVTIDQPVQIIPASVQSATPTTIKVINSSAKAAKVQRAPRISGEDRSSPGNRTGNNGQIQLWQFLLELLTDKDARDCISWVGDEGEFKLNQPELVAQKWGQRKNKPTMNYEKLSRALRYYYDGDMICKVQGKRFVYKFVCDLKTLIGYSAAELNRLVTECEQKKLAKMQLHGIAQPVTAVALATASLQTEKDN
Method in brief: as §1

ERG = target: T4, ERG (Homo sapiens, UniProt P11308 1-479); conditions: protein: recombinant; tags: N-terminal GST; dsDNA, one strand shown
T4 sequence: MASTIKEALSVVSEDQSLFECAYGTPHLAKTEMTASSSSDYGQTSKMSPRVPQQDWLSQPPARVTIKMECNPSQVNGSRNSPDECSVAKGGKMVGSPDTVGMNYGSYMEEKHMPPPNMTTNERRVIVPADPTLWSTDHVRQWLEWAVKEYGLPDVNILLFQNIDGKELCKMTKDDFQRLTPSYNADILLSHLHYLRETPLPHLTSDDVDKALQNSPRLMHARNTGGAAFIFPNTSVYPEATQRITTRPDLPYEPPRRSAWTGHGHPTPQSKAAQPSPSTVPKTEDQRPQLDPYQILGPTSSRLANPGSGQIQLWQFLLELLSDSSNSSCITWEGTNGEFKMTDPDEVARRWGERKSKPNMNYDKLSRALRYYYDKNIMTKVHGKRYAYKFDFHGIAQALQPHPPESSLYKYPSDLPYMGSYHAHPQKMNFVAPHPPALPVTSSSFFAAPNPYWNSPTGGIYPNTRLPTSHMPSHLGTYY
Method in brief: as §1

ELF1 = ELF1 (Homo sapiens, UniProt P32519 1-619); conditions: protein: recombinant; tags: N-terminal GST; dsDNA, one strand shown
Method in brief: as §1

EHF = target: T5, EHF (Homo sapiens, UniProt Q9NZC4 1-300); conditions: protein: recombinant; tags: N-terminal GST; dsDNA, one strand shown
T5 sequence: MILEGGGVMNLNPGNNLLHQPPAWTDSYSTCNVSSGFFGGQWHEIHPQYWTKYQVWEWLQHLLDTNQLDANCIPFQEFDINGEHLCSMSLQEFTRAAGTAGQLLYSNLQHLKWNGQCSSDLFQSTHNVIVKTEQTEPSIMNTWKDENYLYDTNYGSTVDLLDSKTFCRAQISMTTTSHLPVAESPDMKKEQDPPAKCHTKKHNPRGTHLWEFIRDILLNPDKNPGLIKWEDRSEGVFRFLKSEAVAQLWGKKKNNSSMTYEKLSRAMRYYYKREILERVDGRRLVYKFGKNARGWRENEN
Method in brief: as §1

SPI1 = SPI1 (Homo sapiens, UniProt P17947 1-270); conditions: protein: recombinant; tags: N-terminal GST; dsDNA, one strand shown
Method in brief: as §1

SPIB = SPIB (Homo sapiens, UniProt Q01892 1-262); conditions: protein: recombinant; tags: N-terminal GST; dsDNA, one strand shown
Method in brief: as §1

ELK3 = target: T6, ELK3 (Homo sapiens, UniProt P41970 1-407); conditions: protein: recombinant; tags: N-terminal GST; dsDNA, one strand shown
T6 sequence: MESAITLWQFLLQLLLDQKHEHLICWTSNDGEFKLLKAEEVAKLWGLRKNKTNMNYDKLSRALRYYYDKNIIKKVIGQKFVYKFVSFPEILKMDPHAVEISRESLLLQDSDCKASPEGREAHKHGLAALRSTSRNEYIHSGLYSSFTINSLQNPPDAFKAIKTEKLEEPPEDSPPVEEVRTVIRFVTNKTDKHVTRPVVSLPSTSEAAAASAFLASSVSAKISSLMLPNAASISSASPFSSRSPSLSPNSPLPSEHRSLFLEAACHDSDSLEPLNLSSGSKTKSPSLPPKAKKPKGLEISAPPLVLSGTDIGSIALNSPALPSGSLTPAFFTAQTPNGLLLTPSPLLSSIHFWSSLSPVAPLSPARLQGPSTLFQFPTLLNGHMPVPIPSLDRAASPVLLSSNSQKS
Method in brief: as §1

FEV = target: T7, FEV (Homo sapiens, UniProt Q99581 1-238); conditions: protein: recombinant; tags: N-terminal GST; dsDNA, one strand shown
T7 sequence: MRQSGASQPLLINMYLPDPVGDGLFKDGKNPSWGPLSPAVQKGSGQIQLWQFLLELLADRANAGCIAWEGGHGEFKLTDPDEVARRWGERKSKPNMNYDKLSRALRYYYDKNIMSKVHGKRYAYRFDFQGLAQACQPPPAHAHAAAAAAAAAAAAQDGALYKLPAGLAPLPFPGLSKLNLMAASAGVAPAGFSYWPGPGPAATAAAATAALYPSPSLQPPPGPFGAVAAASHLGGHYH
Method in brief: as §1

ETV5 = ETV5 (Homo sapiens, UniProt P41161 1-510); conditions: protein: recombinant; tags: N-terminal GST; dsDNA, one strand shown
Method in brief: as §1

HSF1 = HSF1 (Homo sapiens, UniProt Q00613 1-529); conditions: protein: recombinant; tags: N-terminal GST; chain copies: 3; dsDNA, one strand shown
Method in brief: as §1

SPIC = target: T8, SPIC (Homo sapiens, UniProt Q8N5J4 1-248); conditions: protein: recombinant; tags: N-terminal GST; dsDNA, one strand shown
T8 sequence: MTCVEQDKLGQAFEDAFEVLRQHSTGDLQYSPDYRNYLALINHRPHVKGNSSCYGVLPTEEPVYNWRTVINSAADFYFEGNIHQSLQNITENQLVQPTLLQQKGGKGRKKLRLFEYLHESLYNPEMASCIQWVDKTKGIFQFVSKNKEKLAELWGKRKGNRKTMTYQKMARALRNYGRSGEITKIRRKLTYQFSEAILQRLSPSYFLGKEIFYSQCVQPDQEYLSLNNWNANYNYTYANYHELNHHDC
Method in brief: as §1

ELF4 = ELF4 (Homo sapiens, UniProt Q99607 1-663); conditions: protein: recombinant; tags: N-terminal GST; dsDNA, one strand shown
Method in brief: as §1

ELK4 = target: T9, ELK4 (Homo sapiens, UniProt P28324-2 1-405); conditions: protein: recombinant; tags: N-terminal GST; dsDNA, one strand shown
T9 sequence: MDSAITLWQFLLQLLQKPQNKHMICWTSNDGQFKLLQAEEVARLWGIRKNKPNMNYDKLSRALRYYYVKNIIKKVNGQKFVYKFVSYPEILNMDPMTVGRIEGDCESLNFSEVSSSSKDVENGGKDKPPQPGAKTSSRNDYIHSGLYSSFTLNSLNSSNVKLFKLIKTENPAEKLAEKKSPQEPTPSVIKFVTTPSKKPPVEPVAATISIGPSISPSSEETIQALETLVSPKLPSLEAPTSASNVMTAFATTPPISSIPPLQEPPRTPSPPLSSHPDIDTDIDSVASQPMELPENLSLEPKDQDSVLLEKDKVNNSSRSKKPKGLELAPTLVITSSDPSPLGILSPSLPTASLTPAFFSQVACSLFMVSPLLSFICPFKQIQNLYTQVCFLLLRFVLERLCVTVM
Method in brief: as §1

ETV2 = target: T10, ETV2 (Homo sapiens, UniProt O00321 1-342); conditions: protein: recombinant; tags: N-terminal GST; dsDNA, one strand shown
T10 sequence: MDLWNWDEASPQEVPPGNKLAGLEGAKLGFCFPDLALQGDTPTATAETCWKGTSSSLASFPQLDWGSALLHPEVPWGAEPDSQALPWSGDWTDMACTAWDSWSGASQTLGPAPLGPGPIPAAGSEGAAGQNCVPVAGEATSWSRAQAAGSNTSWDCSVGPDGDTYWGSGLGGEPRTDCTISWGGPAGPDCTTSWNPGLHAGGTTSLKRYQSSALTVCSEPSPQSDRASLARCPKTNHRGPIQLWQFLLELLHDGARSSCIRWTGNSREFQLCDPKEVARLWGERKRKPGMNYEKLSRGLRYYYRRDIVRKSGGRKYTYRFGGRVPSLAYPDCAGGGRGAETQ
Method in brief: as §1

ELF3 = target: T11, ELF3 (Homo sapiens, UniProt P78545 1-371); conditions: protein: recombinant; tags: N-terminal GST; dsDNA, one strand shown
T11 sequence: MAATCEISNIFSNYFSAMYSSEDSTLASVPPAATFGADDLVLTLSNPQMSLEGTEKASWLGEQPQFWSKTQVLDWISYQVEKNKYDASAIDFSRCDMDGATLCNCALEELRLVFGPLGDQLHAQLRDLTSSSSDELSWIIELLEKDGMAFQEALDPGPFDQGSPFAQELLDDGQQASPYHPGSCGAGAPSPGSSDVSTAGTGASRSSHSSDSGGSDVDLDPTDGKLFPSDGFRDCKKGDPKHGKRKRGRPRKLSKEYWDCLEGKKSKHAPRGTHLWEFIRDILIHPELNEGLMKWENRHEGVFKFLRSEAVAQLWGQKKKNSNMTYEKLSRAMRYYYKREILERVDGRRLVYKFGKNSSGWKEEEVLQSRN
Method in brief: as §1

CRX = CRX (Homo sapiens, UniProt O43186 1-299); conditions: protein: recombinant; tags: N-terminal GST; dsDNA, one strand shown
Method in brief: as §1

ETV1 = ETV1 (Homo sapiens, UniProt P50549 1-477); conditions: protein: recombinant; tags: N-terminal GST; dsDNA, one strand shown
Method in brief: as §1

Sequence of ELF1 (P32519 whole entry): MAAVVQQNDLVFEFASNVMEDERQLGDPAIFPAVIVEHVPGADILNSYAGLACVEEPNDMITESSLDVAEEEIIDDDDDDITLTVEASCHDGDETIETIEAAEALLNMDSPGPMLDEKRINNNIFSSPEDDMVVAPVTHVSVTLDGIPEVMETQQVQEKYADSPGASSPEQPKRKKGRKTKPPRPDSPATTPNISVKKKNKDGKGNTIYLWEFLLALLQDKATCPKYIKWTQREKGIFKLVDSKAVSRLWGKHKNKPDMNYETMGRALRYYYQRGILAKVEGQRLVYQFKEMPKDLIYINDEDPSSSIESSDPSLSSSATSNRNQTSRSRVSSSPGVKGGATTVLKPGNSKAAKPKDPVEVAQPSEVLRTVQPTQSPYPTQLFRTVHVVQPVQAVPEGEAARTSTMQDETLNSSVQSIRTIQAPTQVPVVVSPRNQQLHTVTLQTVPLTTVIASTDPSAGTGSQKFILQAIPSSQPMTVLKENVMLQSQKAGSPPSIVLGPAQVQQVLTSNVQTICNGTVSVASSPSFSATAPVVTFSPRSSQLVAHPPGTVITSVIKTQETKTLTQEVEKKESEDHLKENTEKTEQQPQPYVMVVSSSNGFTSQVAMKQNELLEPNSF
Sequence of ELF4 (Q99607 whole entry): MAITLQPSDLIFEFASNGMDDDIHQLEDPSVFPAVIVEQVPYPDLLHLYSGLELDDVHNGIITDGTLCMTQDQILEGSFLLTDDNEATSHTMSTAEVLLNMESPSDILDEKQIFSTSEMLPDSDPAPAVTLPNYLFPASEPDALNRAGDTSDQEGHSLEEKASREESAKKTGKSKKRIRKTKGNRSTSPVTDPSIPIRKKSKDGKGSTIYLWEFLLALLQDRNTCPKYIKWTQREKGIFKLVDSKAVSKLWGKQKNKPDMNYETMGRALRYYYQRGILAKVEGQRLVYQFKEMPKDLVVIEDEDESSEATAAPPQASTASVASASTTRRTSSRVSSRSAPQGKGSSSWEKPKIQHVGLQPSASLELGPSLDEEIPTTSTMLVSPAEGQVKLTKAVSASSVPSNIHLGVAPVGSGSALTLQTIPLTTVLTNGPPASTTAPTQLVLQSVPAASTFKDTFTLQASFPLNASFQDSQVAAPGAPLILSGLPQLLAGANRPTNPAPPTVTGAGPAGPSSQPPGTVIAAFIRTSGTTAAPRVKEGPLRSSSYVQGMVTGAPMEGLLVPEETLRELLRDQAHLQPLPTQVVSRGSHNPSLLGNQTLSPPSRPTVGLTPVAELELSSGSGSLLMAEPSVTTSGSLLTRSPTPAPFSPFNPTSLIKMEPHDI
Sequence of ETV5 (P41161 whole entry): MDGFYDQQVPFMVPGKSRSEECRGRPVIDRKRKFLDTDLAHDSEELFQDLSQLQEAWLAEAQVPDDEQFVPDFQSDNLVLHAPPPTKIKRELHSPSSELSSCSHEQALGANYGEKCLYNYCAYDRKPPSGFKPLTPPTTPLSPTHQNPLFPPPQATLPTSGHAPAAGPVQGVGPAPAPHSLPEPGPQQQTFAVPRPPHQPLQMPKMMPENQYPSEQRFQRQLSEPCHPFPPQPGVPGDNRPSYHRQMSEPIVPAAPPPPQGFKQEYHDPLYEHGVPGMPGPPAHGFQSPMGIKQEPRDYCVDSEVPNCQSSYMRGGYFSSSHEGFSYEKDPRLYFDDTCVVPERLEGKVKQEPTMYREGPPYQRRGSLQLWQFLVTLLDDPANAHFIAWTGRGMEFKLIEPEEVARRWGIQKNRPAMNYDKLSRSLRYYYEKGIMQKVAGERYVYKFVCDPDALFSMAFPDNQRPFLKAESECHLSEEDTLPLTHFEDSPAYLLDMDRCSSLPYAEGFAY
Sequence of SPIB (Q01892 whole entry): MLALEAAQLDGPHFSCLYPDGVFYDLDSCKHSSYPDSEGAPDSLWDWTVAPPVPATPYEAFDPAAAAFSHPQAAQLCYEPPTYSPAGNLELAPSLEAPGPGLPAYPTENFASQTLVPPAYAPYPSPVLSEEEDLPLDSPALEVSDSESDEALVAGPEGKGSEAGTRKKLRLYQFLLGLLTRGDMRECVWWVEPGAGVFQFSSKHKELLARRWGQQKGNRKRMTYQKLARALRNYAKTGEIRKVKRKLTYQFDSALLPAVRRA
Sequence of HSF1 (Q00613 whole entry): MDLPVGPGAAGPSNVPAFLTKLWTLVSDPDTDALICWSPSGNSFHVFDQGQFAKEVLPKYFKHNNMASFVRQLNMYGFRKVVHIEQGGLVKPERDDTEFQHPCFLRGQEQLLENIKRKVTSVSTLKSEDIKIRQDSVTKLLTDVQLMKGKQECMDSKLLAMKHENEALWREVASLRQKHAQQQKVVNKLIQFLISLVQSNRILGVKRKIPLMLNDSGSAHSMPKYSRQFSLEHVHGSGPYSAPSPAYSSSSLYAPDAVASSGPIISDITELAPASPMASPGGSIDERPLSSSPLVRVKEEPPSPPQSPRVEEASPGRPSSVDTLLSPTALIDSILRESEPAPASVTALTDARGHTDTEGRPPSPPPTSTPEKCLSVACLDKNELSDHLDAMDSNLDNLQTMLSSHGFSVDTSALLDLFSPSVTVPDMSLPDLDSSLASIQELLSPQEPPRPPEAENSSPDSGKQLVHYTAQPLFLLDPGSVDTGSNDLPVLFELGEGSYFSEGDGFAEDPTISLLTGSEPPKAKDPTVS
Sequence of ETV1 (P50549 whole entry): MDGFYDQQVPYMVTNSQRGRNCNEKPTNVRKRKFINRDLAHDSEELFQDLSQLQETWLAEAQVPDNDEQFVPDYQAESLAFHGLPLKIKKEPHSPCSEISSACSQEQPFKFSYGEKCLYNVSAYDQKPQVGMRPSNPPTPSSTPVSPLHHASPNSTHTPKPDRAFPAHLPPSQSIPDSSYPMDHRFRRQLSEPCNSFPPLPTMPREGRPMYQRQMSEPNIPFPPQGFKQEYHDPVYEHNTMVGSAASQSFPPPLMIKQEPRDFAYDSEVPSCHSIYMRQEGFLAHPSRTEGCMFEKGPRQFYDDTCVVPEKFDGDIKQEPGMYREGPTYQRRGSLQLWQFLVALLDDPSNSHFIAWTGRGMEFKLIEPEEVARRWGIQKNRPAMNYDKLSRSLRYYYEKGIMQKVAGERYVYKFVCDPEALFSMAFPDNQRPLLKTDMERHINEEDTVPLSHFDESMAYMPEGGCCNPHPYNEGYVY
Sequence of CRX (O43186 whole entry): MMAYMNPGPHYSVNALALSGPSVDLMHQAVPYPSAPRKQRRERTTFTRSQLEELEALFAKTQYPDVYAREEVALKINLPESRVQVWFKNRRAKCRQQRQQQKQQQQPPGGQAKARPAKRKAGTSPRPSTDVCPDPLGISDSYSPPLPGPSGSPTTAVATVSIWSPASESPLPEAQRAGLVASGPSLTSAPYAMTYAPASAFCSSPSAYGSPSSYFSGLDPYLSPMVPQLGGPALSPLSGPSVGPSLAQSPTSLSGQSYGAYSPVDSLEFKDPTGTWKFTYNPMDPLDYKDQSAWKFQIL

Sequence: CCTCGA
- binding signal (FLI1): 1.33 fold enrichment (6-mer frequency, TF over GST control)
- binding signal (ELK1): 1.26 fold enrichment (6-mer frequency, TF over GST control)
- binding signal (GABPA): 1.31 fold enrichment (6-mer frequency, TF over GST control)
- binding signal (ERG): 1.3 fold enrichment (6-mer frequency, TF over GST control)
- binding signal (ELF1): 1.27 fold enrichment (6-mer frequency, TF over GST control)
- binding signal (EHF): 1.37 fold enrichment (6-mer frequency, TF over GST control)
- binding signal (SPI1): 1.26 fold enrichment (6-mer frequency, TF over GST control)
- binding signal (SPIB): 1.25 fold enrichment (6-mer frequency, TF over GST control)
- binding signal (ELK3): 1.18 fold enrichment (6-mer frequency, TF over GST control)
- binding signal (FEV): 1.21 fold enrichment (6-mer frequency, TF over GST control)
- binding signal (ETV5): 1.27 fold enrichment (6-mer frequency, TF over GST control)
- binding signal (HSF1): 1.75 fold enrichment (6-mer frequency, TF over GST control)
- binding signal (SPIC): 1.29 fold enrichment (6-mer frequency, TF over GST control)
- binding signal (ELF4): 1.35 fold enrichment (6-mer frequency, TF over GST control)
- binding signal (ELK4): 1.38 fold enrichment (6-mer frequency, TF over GST control)
- binding signal (ETV2): 1.55 fold enrichment (6-mer frequency, TF over GST control)
- binding signal (ELF3): 1.25 fold enrichment (6-mer frequency, TF over GST control)
- binding signal (CRX): 1.26 fold enrichment (6-mer frequency, TF over GST control)
- binding signal (ETV1): 1.15 fold enrichment (6-mer frequency, TF over GST control)

From PMC7862700, “An all-to-all approach to the identification of sequence-specific readers for epigenetic DNA modifications on cytosine”
